An excerpt weighted towards active compounds, which were near 3.8% of everything screened.
Bfl-1 A1 inh – inhibitors of the anti-apoptotic protein A1, read as caspase activation; MEF A1-2A-BIM cells, Caspase-Glo 3/7 luminescence, 3 h; percent of clofoctol response, vehicle zero; caspase activation, % (concentration not given with the values); hit rate 0.066% among 330,000;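 active = over half of replicate activation scores above 10%, or exactly half above 10 with the replicate mean above 10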
Jurkat NFkB inh – inhibitors of the PMA/ionomycin-induced NF-kB reporter in Jurkat cells; AID 435003; PMA/ionomycin-induced NF-kB luciferase reporter, luminescence; hit rate 0.53% among 330,000; inhibition, % at 4 µM; in the data active = inhibition above about 50%
NTR1 agonist – agonists of human neurotensin receptor NTR1 | NTR1-U2OS beta-arrestin-GFP spot imaging, agonist mode | P30989 | activation, % at 20 µM | hit rate 0.17% among 330,000;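 active = activation at or above 40% of the spot to cytoplasm intensity ratio, with at least 20 cells analyzed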
697 NFkB inh – lowers PMA/ionomycin-induced NF-kB signal in 697 B cells; 697 B-cell NF-kB luciferase reporter, 16 h; inhibition, % at 4 µM; hit rate 0.33% among 330,000; in the data active = inhibition above about 35%
Mdm2-MdmX inh – inhibitors of human Mdm2/MdmX interaction; hit rate 3% among 330,000; O15151+Q00987; SaOS-2 split-luciferase Mdm2/MdmX complementation, luminescence; inhibition, % at 8 µM;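 active = inhibition of at least 50% at 8 µM in the primary screen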
Target sequence (O15151 whole entry, looked up): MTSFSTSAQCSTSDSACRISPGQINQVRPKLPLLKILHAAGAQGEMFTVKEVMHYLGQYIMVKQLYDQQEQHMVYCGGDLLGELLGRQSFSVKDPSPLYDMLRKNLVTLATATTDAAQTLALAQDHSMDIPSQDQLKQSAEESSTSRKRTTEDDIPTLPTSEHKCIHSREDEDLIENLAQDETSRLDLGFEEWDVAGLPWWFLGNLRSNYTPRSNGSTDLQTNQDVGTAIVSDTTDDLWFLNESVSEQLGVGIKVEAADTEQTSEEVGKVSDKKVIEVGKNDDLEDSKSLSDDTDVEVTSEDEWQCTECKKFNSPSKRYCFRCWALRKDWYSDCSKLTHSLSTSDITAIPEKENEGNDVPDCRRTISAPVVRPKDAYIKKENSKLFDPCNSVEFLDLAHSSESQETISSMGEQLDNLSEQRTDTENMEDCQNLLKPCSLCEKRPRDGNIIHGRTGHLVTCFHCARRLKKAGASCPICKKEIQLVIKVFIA
Target sequence (Q00987 whole entry, looked up): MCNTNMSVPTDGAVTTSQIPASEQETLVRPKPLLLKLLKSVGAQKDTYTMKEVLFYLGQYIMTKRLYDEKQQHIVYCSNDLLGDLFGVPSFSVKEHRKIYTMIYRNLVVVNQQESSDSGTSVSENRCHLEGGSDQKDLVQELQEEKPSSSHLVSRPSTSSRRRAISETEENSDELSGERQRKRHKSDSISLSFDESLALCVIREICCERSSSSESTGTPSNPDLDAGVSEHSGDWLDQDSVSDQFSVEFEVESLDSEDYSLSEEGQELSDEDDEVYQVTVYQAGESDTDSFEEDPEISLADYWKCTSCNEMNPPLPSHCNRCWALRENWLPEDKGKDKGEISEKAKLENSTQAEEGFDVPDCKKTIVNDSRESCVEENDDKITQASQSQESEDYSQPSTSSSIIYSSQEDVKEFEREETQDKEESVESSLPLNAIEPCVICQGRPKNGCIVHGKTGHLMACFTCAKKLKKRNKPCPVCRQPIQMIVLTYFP
Beta apoptosis – blocks beta cell apoptosis. protection from apoptosis, % (test concentration not listed). hit rate 0.8% among 300,000. INS-1E cytokine-induced death, ATP luminescence, 48 h; percent of positive-control rescue, neutral wells zero;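 active = Every replicate reaches about 75%, or at least half do and their mean reaches it too, limit read from the data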;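 note: higher means more ATP so stronger rescue from cytokine killing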
697 NFkB conf – inhibitors of the PMA/ionomycin-induced NF-kB reporter in 697 B cells, retest. shares compounds with 697 NFkB inh. 697 B-cell NF-kB luciferase, 16 h. inhibition, % at 4 µM. hit rate 35% among 2,000. AID 449746; in the data active = inhibition mostly above about 28%, no sharp cut-off; inactive = mostly below about 22%
Mdm2 MdmX conf – confirmation of human Mdm2/MdmX interaction inhibitors; shares compounds with Mdm2-MdmX inh; Mdm2-MdmX binding, luminescent assay; inhibition, % at 8 µM; hit rate 55% among 10,000; AID 489028; in the data active = inhibition above about 40%
Full FLuc ctr – counter-screen for Mdm2/MdmX inhibitors: full-length luciferase | shares compounds with Mdm2-MdmX inh | SaOS-2 full-length luciferase counterscreen, luminescence | inhibition, % at 8 µM | hit rate 77% among 6,200;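 active = mean inhibition at 8 µM reaching about 37%, which flags the compound as non-specific, limit read from the data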;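 note: p53-null SaOS-2 cells with luciferase driven by a doxycycline-inducible promoter; compound on cells about two nights before reading with doxycycline added after day one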
NTR1 ag confirm – confirmation of agonists of human NTR1; shares compounds with NTR1 agonist; NTR1-U2OS beta-arrestin-GFP translocation imaging; activation, % at 20 µM; hit rate 38% among 480;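 active = mean activation at 20 µM of at least 40%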
Each line names hits and unclear results; the compound was inactive in the other large screens (follow-up assays come after a bar, where shown).

O=C(c1ccco1)c1cn(Cc2ccc(Cl)cc2)c2ccccc12	Mdm2-MdmX inh 51 | Mdm2 MdmX conf inactive | Full FLuc ctr 68
CCn1c(=O)cc(SCC(=O)N2CCC3(CC2)OCCO3)c2ccccc21	697 NFkB inh 62, Mdm2-MdmX inh 53 | 697 NFkB conf 40 | Mdm2 MdmX conf inactive
COC(=O)C1=C(c2ccc(-c3ccccc3)c(F)c2)C[C@@H]2CC[C@H]1N2C(=O)N1CCCC1	697 NFkB inh 46 | 697 NFkB conf 62
O=C(CCc1ccc(O)cc1)N1C[C@H]2C[C@@H](C1)c1cccc(=O)n1C2	none
O=C1NC(=O)C(CCc2ccncc2)(Cc2ccc([N+](=O)[O-])cc2)C(=O)N1	none
COC(=O)C1=CO[C@H](C)[C@H]2CN3CC[C@@]4(C(=O)Nc5ccccc54)[C@@H]3C[C@H]12	none
CCOP(=O)(OCC)C(O)c1cccnc1 (stereo not given)	none (no result: Beta apoptosis)
COc1ccccc1OCCCn1cc(C(=O)c2ccco2)c2ccccc21	none
Cc1cccc(CN(C)C)c1OC(=O)N(C)C	none
CC1CN(c2ccc([N+](=O)[O-])c3cccnc23)CC(C)N1 (stereo not given)	none | 697 NFkB conf inactive
Cc1nc2ncnn2c(C)c1CCC(=O)N1CCC2(CC1)OCCO2	none
C=CCn1c(O)c(C(C)=NC(C)c2ccccc2)c(=O)[nH]c1=O (stereo not given)	697 NFkB inh 41 | 697 NFkB conf 30
CN(C)c1cccc2c(C#N)ccc(N(C)C)c12	697 NFkB inh 39 | 697 NFkB conf inactive
C[C@]12CC[C@H]3C(CCC4(O)CC(O)CC[C@]34C=O)C1=CC[C@H]2c1ccc(=O)oc1 (stereo not given in full)	none | 697 NFkB conf inactive
C=CCn1c(O)c(C(C)=NCCC(c2ccccc2)c2ccccc2)c(=O)[nH]c1=O	none
CCOc1cc2c(cc1OCC)-n1cccc1C(c1ccccc1O)NC2 (stereo not given)	none
Cn1c(=O)n(CC(=O)N2CCC3(CC2)OCCO3)c(=O)c2ccccc21	none
O=[N+]([O-])c1ccc(N2CCCC2)c2ncccc12	none
CNC(=O)Oc1cccc(-c2cn3cc(Cl)ccc3n2)c1	none | 697 NFkB conf inactive
Cc1nc2cc(-c3ccccc3)nn2c(C)c1CCC(=O)N1CCC2(CC1)OCCO2	697 NFkB inh 43 | 697 NFkB conf 46
O=C1NC(=O)C(=Cc2ccc(-c3ccc(Cl)cc3)o2)C(=O)N1	NTR1 agonist 41, Mdm2-MdmX inh 53 | Mdm2 MdmX conf inactive
Cc1ncc(CN2CCCC(C(=O)c3sccc3C)C2)s1 (stereo not given)	none
C=C1C(=O)[C@@]23C[C@H]4[C@@H]5[C@@]6(C)CCC[C@@]57[C@@H]2[C@@H](O)[C@@H]1C[C@H]3[C@H]7N4C6	697 NFkB inh 44, Mdm2-MdmX inh 100 | 697 NFkB conf 37 | Mdm2 MdmX conf 90 | Full FLuc ctr 52
COC(=O)C1=C(c2ccc(-c3ccccc3)c(F)c2)C[C@@H]2CC[C@H]1N2C(=O)N1CCCCC1	none
C/C(=C\c1ccc(N(C)C)cc1)[N+](=O)[O-]	NTR1 agonist 53, 697 NFkB inh 38, Mdm2-MdmX inh 100 (no result: Beta apoptosis) | 697 NFkB conf inactive | Mdm2 MdmX conf inactive | NTR1 ag confirm 73
CNC(=O)Nc1ccc(C(=O)N/N=C\C23CC[C@@H](O)CC2(O)CC[C@@H]2[C@@H]3CCC3(C)C(C4=CC(=O)OC4)CCC23O)cc1 (stereo not given in full)	none
O=C(Nc1ccc(OC(=O)N2CCCCC2)cc1)N1CCOCC1	697 NFkB inh 58 | 697 NFkB conf inactive
CCOP(=O)(CN(CC)CCNP(=O)(OCC)OCC)OCC	none

From PubChem
